# Assay results taken from PubChem BioAssay.
# Inconclusive results are not listed. The source made the active and inactive calls.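 Rule for the calls, unless noted: active = normalized viability below 100% at a tested concentration; inactive = the rest.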
# Legend:
# [1] = growth inhibition of DIPG glioma cells, dose response, cell-based, SU-DIPG-XVII, MIPE5.0, CellTiter-Glo, qHTS (AID 1347060; cut-off not given, nearly all actives have AC50 up to about 26 µM;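 note: cells exposed to compound for 48 hours before viability readout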); settings: SU-DIPG-XVII viability, CellTiter-Glo ATP luminescence
# [2] = growth inhibition of DIPG glioma cells, dose response, cell-based, JHH-DIPG-1, MIPE4.0, CellTiter-Glo, qHTS (AID 1347062; cut-off not given, nearly all actives have AC50 up to about 27 µM;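 note: cells exposed to compound for two days before readout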); settings: JHH-DIPG-1 viability, CellTiter-Glo ATP luminescence
# [3] = growth inhibition of DIPG glioma cells, dose response, cell-based, SU-DIPG-IV, MIPE4.0, CellTiter-Glo, qHTS (AID 1347063; cut-off not given, nearly all actives have AC50 up to about 30 µM;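 note: compound exposure lasted 48 hours before the viability readout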); settings: SU-DIPG-IV viability, CellTiter-Glo ATP luminescence
# [4] = viability loss in pontine glioma line – cell-based, SU-DIPG-XXV, MIPE5.0, CellTiter-Glo, qHTS, dose response (AID 1347065; cut-off not given, nearly all actives have AC50 up to about 26 µM;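 note: cells exposed to compound for 48 hours before ATP readout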); settings: CellTiter-Glo ATP luminescence
# [5] = JHH-DIPG-1 glioma cell viability, MIPE5.0 library, CellTiter-Glo luminescence, qHTS (AID 1347067; cut-off not given, nearly all actives have AC50 up to about 26 µM;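 note: cells exposed to compound for 48 hours before readout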); settings: JHH-DIPG-1 glioma viability, CellTiter-Glo ATP luminescence
# [6] = sensitizers of A549 cells to miR-34 induction, primary screen, imaging, A549 dox-inducible miR-34, nuclei and caspase counts (AID 1347080;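 active = compounds whose cell count with miR-34 switched on is under 0.7 times the count with it off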); settings: A549 miR-34 inducible, Hoechst nuclei count, 48 h
# [7] = survival rescue of mitochondrial mutant cells in low glucose, primary screen, MELAS cybrids, Rieske KO mouse fibroblasts, CellTiter-Glo (AID 1508586;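 active = mean z-score across replicates of 1.96 or higher in either the MELAS or the Rieske mutant cell line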;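 note: z relative to plate mean and SD of compound and empty wells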)
# [8] = LFS_MB_P medulloblastoma growth inhibition, cell-based, chromothripsis tumors, cisplatin or BGB combos (AID 1671449; in the data active = inhibition above about 80%;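 note: cells exposed for 96 hours; 0% = vehicle DMSO and 100% = killing by high DMSO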); settings: LFS_MB_P medulloblastoma cells
# [9] = HDN33 neuroblastoma growth inhibition, cell-based, chromothripsis tumors, cisplatin or BGB combos (AID 1671450; in the data active = inhibition above about 80%;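 note: cells exposed to compound for four days; 0% = vehicle DMSO and 100% = cell killing by high DMSO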); settings: HDN33 neuroblastoma cells, stronger effect = higher value
# [10] = ICB984 medulloblastoma cell growth inhibition, synergistic combos for chromothripsis tumors, cisplatin or BGB combos (AID 1671451; call rule not given here;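 note: cells exposed for 96 hours before readout; 0% = vehicle DMSO and 100% = killing by high DMSO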); settings: ICB984 medulloblastoma cells, drug combinations, stronger effect = higher value
# [11] = HTB85 osteosarcoma cell growth inhibition, synergistic combos for chromothripsis tumors, BGB or cisplatin IC20 combos (AID 1671453; in the data active = inhibition above about 80%;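 note: cells exposed for 96 hours before readout; 0% = vehicle DMSO and 100% = high DMSO killing control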); settings: HTB85 osteosarcoma cells, drug combinations, stronger effect = higher value
# [12] = MDA-MB-436 breast carcinoma cell growth inhibition, synergistic combos for chromothripsis tumors, BGB or cisplatin combos (AID 1671458; call rule not given here;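 note: cells exposed for 96 hours; 0% = vehicle DMSO and 100% = killing by high DMSO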); settings: MDA-MB-436 breast carcinoma growth inhibition, drug combinations, stronger effect = higher value
# [13] = growth inhibition of BT084 medulloblastoma cells, cell-based, ICGC_MB145, cisplatin and BGB IC40 combos (AID 1671461; in the data active = inhibition above about 80%;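 note: cells exposed to drugs for 96 hours; 0% = vehicle DMSO and 100% = high DMSO full killing control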); settings: drug combinations, stronger effect = higher value
# [14] = growth inhibition of RCMB18 medulloblastoma cells, cell-based, cisplatin and BGB IC40 combos (AID 1671462; in the data active = inhibition above about 80%;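 note: cells exposed to compound for four days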); settings: stronger effect = higher value
# [15] = growth inhibition of CRL1545 osteosarcoma cells, cell-based, cisplatin and BGB IC20 combos (AID 1671464; in the data active = inhibition above about 80%;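 note: cells exposed to compound for 96 hours before readout; 0% = vehicle DMSO and 100% = high DMSO killing control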); settings: stronger effect = higher value
# [16] = SU-DIPG-XXV glioma cell viability, MIPE5.0 library, qHTS (AID 1347068; cut-off not given, nearly all actives have IC50 up to about 30 µM;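 note: cells exposed to compound for 48 hours before viability readout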)
# [17] = modifiers of HSF1 nuclear foci, imaging, Selleck Cancer Library (AID 1347162; in the data active = plate-normalised HSF1 focus index below about 0.46); settings: human cells, at 10 µM; SSMD: measured here: HSF1 foci SSMD mean; cell count: measured here: cell number; plate-normalised HSF1 focus index: stronger effect = lower value
# [18] = ovarian cancer cell viability with rucaparib, profiling panel, oncology-focused library, rucaparib conditional (AID 1508598); settings: patient-derived ovarian cancer cells, CellTiter-Glo viability, 144 h, stronger effect = lower value
# [19] = measured here: with BGB IC20 combination, at 0.5 µM
# [20] = measured here: with cisplatin IC20 combination, at 0.5 µM
smiles,measurement,setting,value
Cc1ccc2nc(NCCN)c3ncc(C)n3c2c1,AC50,[1],8.33 µM (active)
same,AC50,[2],2.35 µM (active)
same,AC50,[3],20.9 µM (active)
same,AC50,[4],8.33 µM (active)
same,AC50,[5],13.2 µM (active)
same,fold change,"[6]; stronger effect = lower value, cell number ratio, induced over uninduced",1.09 (inactive)
same,fold change,[6]; measured here: relative caspase fold change +Dox/-Dox,0.561
same,cell count,"[6]; measured here: total cells with miR-34 induction, stronger effect = lower value",6190
same,cell count,[6]; measured here: total cells without miR-34 induction,5680
same,z-score,"[7]; MELAS cybrid survival, CellTiter-Glo 48 h, stronger effect = higher value",-0.409 (inactive)
same,z-score,"[7]; Rieske KO mouse fibroblast survival, CellTiter-Glo 72 h",-2.24
same,inhibition,"[8]; at 0.5 µM, stronger effect = higher value",11.2% (inactive)
same,inhibition,"[8]; measured here: combination with BGB IC20, at 0.005 µM",0.796%
same,inhibition,"[8]; measured here: combination with BGB IC40, at 0.005 µM",-31.1%
same,inhibition,"[8]; measured here: combination with BGB IC40, at 0.05 µM",-6.91%
same,inhibition,"[8]; measured here: combination with cisplatin, at 0.5 µM, stronger effect = higher value",74.2%
same,inhibition,"[8]; measured here: combination with cisplatin, at 5 µM, stronger effect = higher value",-17.8%
same,inhibition,"[9]; BGB combo, at 5 µM",63.5%
same,inhibition,[9]; at 0.5 µM,-5% (inactive)
same,inhibition,"[9]; cisplatin combo, at 5 µM",55.9%
same,inhibition,[9]; [19],-7.6%
same,inhibition,[9]; [20],2.54%
same,inhibition,"[9]; single agent, at 5 µM",57.3%
same,inhibition,"[10]; BGB IC20 combo, at 0.005 µM",10.7%
same,inhibition,"[10]; BGB IC40 combo, at 0.005 µM",-98.8%
same,inhibition,"[10]; BGB IC40 combo, at 0.05 µM",52.7%
same,inhibition,[10]; at 0.5 µM,-16% (inactive)
same,inhibition,"[10]; cisplatin combo, at 0.05 µM",50.8%
same,inhibition,"[10]; cisplatin combo, at 0.5 µM",-17.9%
same,inhibition,"[10]; cisplatin combo, at 5 µM",-22.2%
same,inhibition,"[10]; measured here: 5 uM single agent, at 5 µM",-10.1%
same,inhibition,[11]; at 0.5 µM,7.35% (inactive)
same,inhibition,"[11]; measured here: with BGB IC20, at 0.5 µM",19.2%
same,inhibition,"[11]; measured here: with BGB IC20, at 5 µM",98.1%
same,inhibition,"[11]; measured here: with cisplatin IC20, at 0.5 µM",-7.65%
same,inhibition,"[11]; measured here: with cisplatin IC20, at 5 µM",89.2%
same,inhibition,"[11]; single agent, at 5 µM",91.7%
same,inhibition,[12]; at 0.5 µM,-3.06% (inactive)
same,inhibition,"[12]; measured here: BGB combination, at 0.5 µM",-13.7%
same,inhibition,"[12]; measured here: BGB combination, at 5 µM",65.6%
same,inhibition,"[12]; measured here: cisplatin combination, at 0.5 µM",6.41%
same,inhibition,"[12]; measured here: cisplatin combination, at 5 µM",80.2%
same,inhibition,[13]; at 0.5 µM,4.08% (inactive)
same,inhibition,"[13]; cisplatin combination, at 0.5 µM",-3.36%
same,inhibition,"[13]; cisplatin combination, at 5 µM",46.6%
same,inhibition,"[13]; measured here: BGB IC40 combination 0.05 uM, at 0.05 µM",-4.49%
same,inhibition,"[13]; single agent, at 5 µM",32.4%
same,inhibition,[14]; at 0.5 µM,1.56% (inactive)
same,inhibition,"[14]; cisplatin combo, at 5 µM",76%
same,inhibition,"[14]; measured here: BGB IC40 combination, at 0.05 µM",1.88%
same,inhibition,"[14]; measured here: combination with cisplatin, at 0.5 µM",32.9%
same,inhibition,"[14]; single agent, at 5 µM",33.3%
same,inhibition,[15]; at 0.5 µM,-12.7% (inactive)
same,inhibition,[15]; [19],-11.3%
same,inhibition,[15]; [20],-13.3%
same,inhibition,"[15]; single agent, at 0.05 µM",-17.3%
same,inhibition,"[15]; single agent, at 5 µM",99.7%
CC(C)C[C@H](NC(=O)CNC(=O)c1cc(Cl)ccc1Cl)B1OC(=O)CC(CC(=O)O)(C(=O)O)O1 (some centres undefined),AC50,[1],0.209 µM (active)
same,AC50,[2],0.132 µM (active)
same,AC50,[3],0.0662 µM (active)
same,AC50,[4],0.0833 µM (active)
same,AC50,[5],0.235 µM (active)
same,IC50,[16],0.132 µM (active)
same,SSMD,[17],2.92
same,cell count,[17],7560
same,plate-normalised HSF1 focus index,[17],1.18 (inactive)
same,viability,"[18]; at 0.000305 µM, OCI-C5x cells, with rucaparib 10 µM, 100% = cells with rucaparib alone",104% (inactive)
same,viability,"[18]; at 0.000305 µM, OCI-C5x cells, without rucaparib",124% (inactive)
same,viability,"[18]; at 0.000305 µM, OCI-P5x cells, with rucaparib 20 µM, 100% = cells with rucaparib alone",111% (inactive)
same,viability,"[18]; at 0.000305 µM, OCI-P5x cells, without rucaparib",113% (inactive)
same,viability,"[18]; at 0.00122 µM, OCI-C5x cells, with rucaparib 10 µM, 100% = cells with rucaparib alone",107% (inactive)
same,viability,"[18]; at 0.00122 µM, OCI-C5x cells, without rucaparib",123% (inactive)
same,viability,"[18]; at 0.00122 µM, OCI-P5x cells, with rucaparib 20 µM, 100% = cells with rucaparib alone",111% (inactive)
same,viability,"[18]; at 0.00122 µM, OCI-P5x cells, without rucaparib",110% (inactive)
same,viability,"[18]; at 0.00488 µM, OCI-C5x cells, with rucaparib 10 µM, 100% = cells with rucaparib alone",100% (inactive)
same,viability,"[18]; at 0.00488 µM, OCI-C5x cells, without rucaparib",122% (inactive)
same,viability,"[18]; at 0.00488 µM, OCI-P5x cells, with rucaparib 20 µM, 100% = cells with rucaparib alone",112% (inactive)
same,viability,"[18]; at 0.00488 µM, OCI-P5x cells, without rucaparib",110% (inactive)
same,viability,"[18]; at 0.0195 µM, OCI-C5x cells, with rucaparib 10 µM, 100% = cells with rucaparib alone",107% (inactive)
same,viability,"[18]; at 0.0195 µM, OCI-C5x cells, without rucaparib",119% (inactive)
same,viability,"[18]; at 0.0195 µM, OCI-P5x cells, with rucaparib 20 µM, 100% = cells with rucaparib alone",97.5% (active)
same,viability,"[18]; at 0.0195 µM, OCI-P5x cells, without rucaparib",104% (inactive)
same,viability,"[18]; at 0.0781 µM, OCI-C5x cells, with rucaparib 10 µM, 100% = cells with rucaparib alone",101% (inactive)
same,viability,"[18]; at 0.0781 µM, OCI-C5x cells, without rucaparib",118% (inactive)
same,viability,"[18]; at 0.0781 µM, OCI-P5x cells, with rucaparib 20 µM, 100% = cells with rucaparib alone",103% (inactive)
same,viability,"[18]; at 0.0781 µM, OCI-P5x cells, without rucaparib",100% (inactive)
same,viability,"[18]; at 0.313 µM, OCI-C5x cells, with rucaparib 10 µM, 100% = cells with rucaparib alone",25% (active)
same,viability,"[18]; at 0.313 µM, OCI-C5x cells, without rucaparib",16.8% (active)
same,viability,"[18]; at 0.313 µM, OCI-P5x cells, with rucaparib 20 µM, 100% = cells with rucaparib alone",12.3% (active)
same,viability,"[18]; at 0.313 µM, OCI-P5x cells, without rucaparib",3.86% (active)
same,viability,"[18]; at 1.25 µM, OCI-C5x cells, with rucaparib 10 µM, 100% = cells with rucaparib alone",6.01% (active)
same,viability,"[18]; at 1.25 µM, OCI-C5x cells, without rucaparib",5.13% (active)
same,viability,"[18]; at 1.25 µM, OCI-P5x cells, with rucaparib 20 µM, 100% = cells with rucaparib alone",2.61% (active)
same,viability,"[18]; at 1.25 µM, OCI-P5x cells, without rucaparib",1.15% (active)
same,viability,"[18]; at 5 µM, OCI-C5x cells, with rucaparib 10 µM, 100% = cells with rucaparib alone",1.84% (active)
same,viability,"[18]; at 5 µM, OCI-C5x cells, without rucaparib",1.81% (active)
same,viability,"[18]; at 5 µM, OCI-P5x cells, with rucaparib 20 µM, 100% = cells with rucaparib alone",1.46% (active)
same,viability,"[18]; at 5 µM, OCI-P5x cells, without rucaparib",0.836% (active)
CS[C@H]1SC[C@@H]2C(=O)N(C)[C@H](C(C)C)C(=O)OC[C@H](NC(=O)c3cnc4ccccc4n3)C(=O)N[C@H](C)C(=O)N(C)[C@H]1C(=O)N(C)[C@H](C(C)C)C(=O)OC[C@H](NC(=O)c1cnc3ccccc3n1)C(=O)N[C@H](C)C(=O)N2C,AC50,[1],0.00331 µM (active)
same,AC50,[2],0.00118 µM (active)
same,AC50,[3],0.00263 µM (active)
same,AC50,[4],0.00296 µM (active)
same,AC50,[5],0.00186 µM (active)
same,IC50,[16],0.0132 µM (active)
